# Screens as filed in PubChem BioAssay.
# CYP2C19 inh: blocks human cytochrome P450 2C19; P33261; 96,000 compounds, 21% hits; AID 778; inhibition, % at 5 µM; CYP2C19 Supersomes, luciferin-H EGE luminescence, 30 min;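 active = CYP2C19 inhibition above a set limit at 5 µM in the primary screen, cut at about 50% in these data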
# CYP2C9 act: CYP2C9 (human) activation. AID 1024. 96,000 compounds, 1.4% hits. P11712. activation factor at 5 µM. recombinant CYP2C9, luciferin-H conversion, luminescence; hits give high values; factor 1 = untreated enzyme, 0 = blocked;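 active = activation factor of 2 or more for CYP2C9 at a 5 µM dose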
# Target sequence (P11712 whole entry, looked up): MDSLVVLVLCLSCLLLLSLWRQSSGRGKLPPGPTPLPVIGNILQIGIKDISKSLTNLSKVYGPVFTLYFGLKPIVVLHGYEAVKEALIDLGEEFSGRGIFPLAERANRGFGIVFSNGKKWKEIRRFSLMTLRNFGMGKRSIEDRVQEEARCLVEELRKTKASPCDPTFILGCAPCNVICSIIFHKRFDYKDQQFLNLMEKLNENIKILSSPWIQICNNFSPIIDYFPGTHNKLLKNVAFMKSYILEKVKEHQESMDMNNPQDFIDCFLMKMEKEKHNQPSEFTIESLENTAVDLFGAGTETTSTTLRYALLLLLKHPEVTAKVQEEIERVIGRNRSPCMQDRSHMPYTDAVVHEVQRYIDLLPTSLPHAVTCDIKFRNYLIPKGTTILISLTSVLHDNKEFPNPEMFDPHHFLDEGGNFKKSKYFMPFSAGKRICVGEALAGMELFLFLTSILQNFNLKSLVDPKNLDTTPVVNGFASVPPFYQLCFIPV
# CYP2C19 act: increases human CYP2C19 enzyme activity | AID 1025 | activation factor at 5 µM | P33261 | recombinant CYP2C19, luciferin-H EGE luminescence; hits give high values; 0 = fully inhibited enzyme, 1 = untreated enzyme | 96,000 tested, under 10 active;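 active = activation factor of at least 2 at 5 µM in the primary screen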
# CYP2C9 inhib: human CYP2C9 inhibition | CYP2C9 Supersomes, luciferin-H conversion, luminescence | P11712 | AID 777 | inhibition, % at 5 µM | 96,000 compounds, 20% hits;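 active = blocking of liver enzyme CYP2C9 beyond about 50% at 5 µM, limit read from the data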
# EphB4 antag: EphB4-ephrin-B2 interaction antagonism | 97,000 compounds, 0.15% hits | EphB4 LBD / TNYL-RAW-Alexa532 peptide, fluorescence polarization | inhibition, % at 7 µM | P54760 | AID 720;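 active = inhibition above the screen-wide mean inhibition plus 3 SD, cut at about 15% in these data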
# Numbers stand for hits; - = inactive; . = not tested or not shown. In the library only some 27% were active in any assay of this set; here they are far more common.
SMILES,CYP2C19 inh,CYP2C9 act,CYP2C19 act,CYP2C9 inhib,EphB4 antag
CCn1c(CNc2ccc(Cl)cc2)nnc1SCC(=O)OC1CCCCC1,.,.,.,.,-
Cc1cc(C)cc(NC(=O)Cn2c(=O)oc3cc(S(=O)(=O)N4CC(C)CC(C)C4)ccc32)c1 (stereo unspecified),-,-,-,56,-
O=C(Nc1nccs1)c1ccc(Cl)c(S(=O)(=O)N2CCOCC2)c1,-,-,-,-,-
CCOC(=O)Nc1cc(Br)c2c(c1)OCCO2,-,-,-,-,.
CCc1ccc(C2C(C#N)=C(N)SC(N)=C2C#N)s1,-,-,-,75.7,.
CCOc1ccccc1C1C(C#N)=C(N)Oc2n[nH]c(CC)c21 (stereo unspecified),-,-,-,-,-
O=C(COc1ccccc1Br)NCc1ccco1,-,-,-,-,-
CCn1cc(C(=O)Nc2cccc(C(=O)OC)c2)c(=O)c2ccc(C)nc21,-,-,-,-,.
Oc1ccc2ccccc2c1C=Nc1ccccc1-c1nc2ccccc2[nH]1,-,-,-,95,-
CCCOc1ccc(N2C(=O)CC(SCCN)C2=O)cc1 (stereo unspecified),-,-,-,-,-
COc1ccc(NC(=O)CSc2nc(C)cs2)cc1OC,-,-,-,-,-
Cc1ccc(S(=O)(=O)NCCN(CCNS(=O)(=O)c2ccc(C)cc2)S(C)(=O)=O)cc1,-,-,-,-,-
c1coc(-c2ncc[nH]2)c1,-,-,-,-,-
COc1ccc2c(c1)c1ncn(CCN3CCCC3)c(=O)c1n2C,-,-,-,-,-
O=C(Nc1cccn(Cc2c(Cl)cccc2Cl)c1=O)c1ccc(Cl)cc1Cl,65,-,-,56,-
COc1ccc(C2CC(=O)c3cnc(N4CCN(Cc5ccccc5)CC4)nc3C2)cc1 (stereo unspecified),80,-,-,94,-
CCOc1cc(S(=O)(=O)NC2CCCCC2)ccc1F,80,-,-,60,-
Cc1cc(C)n(C(=O)CNC(=O)COc2ccccc2)n1,-,2,-,-,-
CN(Cc1ccccc1)Cc1nc2c(c(=O)n(C)c(=O)n2C)n1Cc1ccc(F)cc1,-,-,-,72,-
O=C(Nc1cccc(C(F)(F)F)c1)NC1CCCCC1,-,-,-,-,-
Cc1cc(C)nc(/N=C2\NC(=O)CC3C(=O)NCCN23)n1 (stereo unspecified),.,.,.,.,-
CCCCn1c(=O)[nH]c2ccccc21,-,-,-,-,-
CC(C)OC(=O)c1nnn(-c2nonc2N)c1CN1CCc2ccccc2C1,-,-,-,68.2,-
c1coc(-c2nc(-c3ccco3)c(-c3ccco3)nc2-c2ccco2)c1,-,-,-,-,19.0
Fc1ccccc1CNc1ccc(Cl)cc1,-,-,-,-,-
SMILES,CYP2C19 inh,CYP2C9 act,CYP2C19 act,CYP2C9 inhib,EphB4 antag
CC(=O)Nc1ccc(NS(=O)(=O)Cc2ccccc2)cc1,58,-,-,-,-
CCOc1ncccc1C(=O)N1CCN(Cc2ccc3c(c2)OCO3)CC1,82.5,-,-,54.7,-
CN1CCN(S(=O)(=O)c2cccc(S(=O)(=O)c3ccc(Cl)cc3)c2)CC1,-,2.1,-,-,-
O=C(Nc1ccccc1)N(Cc1ccc2c(c1)OCO2)Cc1nc2ccccc2c(=O)[nH]1,-,-,-,60.1,-
CCN(CC)C(=O)/C(=C\c1ccc(Br)cc1)NC(=O)c1ccccc1OC,-,-,-,73,-
C=CCNC(=O)c1onc(CSc2cccc(Cl)c2)c1C(=O)O,-,-,-,68,-
CC(C)(C)n1nnnc1C(c1ccncc1)N1CCN(c2ccc(O)cc2)CC1 (stereo unspecified),-,-,-,75.7,-
Cc1cc(C(C)(C)C)oc1C(=O)NCCCNC(=O)c1oc(C(C)(C)C)cc1C,.,.,.,.,-
COC(=O)c1ccc(CS(=O)(=O)c2ccc(C)cc2)cc1,-,-,-,58,-
COC(=O)c1ccc(CSc2nnnn2C)o1,-,-,-,-,.
CCCNS(=O)(=O)c1ccc(OC)c(Cl)c1Cl,53,-,-,-,-
CN(C)S(=O)(=O)c1ccc(C(=O)Nc2ccc(F)cc2F)cc1,-,-,-,-,-
COc1ccc2c(c1)C(C)CC(C)(C)N2C(=O)CSc1nc2ccccc2s1 (stereo unspecified),71,-,-,54,-
Cc1ccccc1NC(=S)NC(NC(=O)c1ccccc1C)C(Cl)(Cl)Cl (stereo unspecified),-,-,-,-,-
COc1cccc(C(=O)Nc2ncc3c(n2)CC(c2ccc(OC)cc2OC)CC3=O)c1 (stereo unspecified),80,-,-,89,-
CCOc1ccc2[nH]c(=O)c(CN(CC3COCCO3)C(=O)c3ccco3)cc2c1 (stereo unspecified),-,-,-,-,.
COC(=O)C(NC(=O)c1ccccc1)(Nc1nc(C)cs1)C(F)(F)F (stereo unspecified),-,-,-,-,-
COc1ccc(C2(O)CCN(Cc3nnnn3Cc3ccc(C)cc3)CC2)cc1,51.0,-,-,62.6,-
CCc1ccc(-n2c(O)c(C=NCCN(CC)CC)c(=O)[nH]c2=O)cc1,-,-,-,-,-
O=C(CSc1nnnn1-c1ccccc1)NCc1cccs1,83.4,-,-,-,-
CCOC(=O)c1nnn(-c2nonc2N)c1COc1c(C=O)cccc1OC,-,-,-,71.3,-
CSc1cc(-c2ccccc2)n(Cc2ccccc2Cl)c(=O)c1C#N,-,-,-,61,-
CN(C)C(=O)N1CCC(C(=O)NC2CCCCCCC2)CC1,-,-,-,-,-
CC(=O)N1CCN=C1SCc1ccccc1Cl,-,2.6,-,-,-
CCC(C)NC(=O)c1cc2cc3ccc(OC)cc3nc2s1 (stereo unspecified),76.1,-,-,84.0,-
SMILES,CYP2C19 inh,CYP2C9 act,CYP2C19 act,CYP2C9 inhib,EphB4 antag
CC12CCC(C(=O)NCc3ccccn3)(OC1=O)C2(C)C (stereo unspecified),-,-,-,-,-
CC1(C)CC(=O)C=C(NCc2cccnc2)C1,-,-,-,-,-
O=C(Nc1ccc(N2CCCC2)cc1)c1ccc(Br)o1,61,-,-,-,-
O=C(CN1CCCCC1)N1CCCc2ccccc21,-,-,-,-,-
CCSC1=C(C#N)C(c2ccc3c(c2)OCO3)C2=C(CCCC2=O)N1 (stereo unspecified),85,-,-,67,-
CCCc1nc(SCC(=O)Nc2cc(C)on2)c2ccccc2n1,-,-,-,-,-
